In PubChem BioAssay (EPA / NIEHS) one finds outcome and AC50 data, which are given here for 20 compounds.

Values joined by “and” are separate entries in the source; they are usually repeats but may differ in a detail not shown here. Equal entries are not always repeated. Records with an inconclusive call do not appear. Where a structure was tested more than once in an assay, its records may differ in their call. Active and inactive are the calls of the source. Rule for the calls, unless noted: active = hit-call score of the fitted dose curve at least 0.9, where 1 is the maximum; inconclusive = response in the unintended direction; inactive = score below 0.9.

A short description of assay [1]: CEETOX_H295R_MTT_cell_viability: Viability Assessment in the CeeTox HT-H295R MTT Assay (AID 2283718; active = hit-call score of the fitted dose curve at least 0.9, where 1 is the maximum; inactive = score below 0.9). The procedure, abridged:
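MTT reduction (0.5 mg/ml, 4 h at 37 C; absorbance at 570 and 650 nm) gave viability as background-corrected percent change versus controls. H295R cells had 48 h forskolin (10 uM) prestimulation, then 48 h chemical exposure at 0.1% DMSO.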

Assay [2] has as its target Cellular tumor antigen p53 (Homo sapiens) (UniProt P04637). The experiment in a line: TOX21_p53_BLA_p3_ratio: Tox21 HCT-116 p53 Agonism Beta-lactamase Assay, Ratio, Phase 3 (AID 2283596). In outline:
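Cells were seeded at 4000/well, rested 5 h at 37C, then dosed with DMSO compound solutions (217-fold dilution) for 16 h. CCF4-AM substrate was loaded for 2 h at room temperature, and the 460/530 nm emission ratio was fitted for gain of signal versus DMSO.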

A short description of assay [3]: TOX21_p53_BLA_p4_viability: Viability Assessment in the Tox21 HCT-116 p53 Agonism Beta-lactamase Assay, Phase 4 (AID 2283597).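 Note: hits lower the luminescence signal meaning cytotoxicity.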 In outline:
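Viability is taken as cellular ATP: after 16 h compound exposure of HCT116 cells and a 2 h room-temperature CCF4-AM substrate step, CellTiter-Glo reagent is added and luminescence is measured 30 min later.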

Assay [4] deals with Cellular tumor antigen p53 (Homo sapiens) (UniProt P04637). Put plainly: TOX21_p53_BLA_p5_ratio: Tox21 HCT-116 p53 Agonism Beta-lactamase Assay, Ratio, Phase 5 (AID 2283599). The procedure, abridged: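 Beta-lactamase reporter ratio (blue 460 nm over green 530 nm, 405 nm excitation) after 2 h CCF4-AM loading, in HCT-116 cells exposed 16 h at 37 C to compounds pinned at 217-fold dilution. Increases relative to DMSO baseline scored.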

Assay [5] in a line: TOX21_p53_BLA_p5_viability: Viability Assessment in the Tox21 HCT-116 p53 Agonism Beta-lactamase Assay, Phase 5 (AID 2283600). The procedure, abridged: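 Viability is taken from cellular ATP content, measured by luciferase luminescence in the same wells after the beta-lactamase ratio read. Cells are seeded at 4000 per well and exposed to DMSO-dissolved compounds, diluted 217-fold, for 16 h.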

For assay [6], the target named is Cellular tumor antigen p53 (Homo sapiens) (UniProt P04637). The experiment in a line: TOX21_p53_BLA_p4_ratio: Tox21 HCT-116 p53 Agonism Beta-lactamase Assay, Ratio, Phase 4 (AID 2283601). The procedure, abridged: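 Signal is the blue/green (460nm/530nm) ratio of cleaved versus uncleaved CCF4-AM substrate, read after 2 h substrate loading. Cells were HCT116 carrying the p53-responsive beta-lactamase reporter, dosed 16 h at 37C, 5% CO2; CellTiter-Glo measured in parallel.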

A short description of assay [7]: STM_H9_OrnCyssISnorm_ratio: Stemina devTOX quickPredict H9 human embryonic stem cell (hESC)-based Assay for Ornithine (ORN):Cystine (CYSS) Ratio (AID 2283714). In outline:
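Ratio of internal-standard-normalized ornithine to cystine, measured by UPLC-HRMS in spent media from the last 24 h. H9 cells kept pluripotent, dosed 72 h with daily media and compound renewal; DMSO 0.1% serves as baseline.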

The nature of assay [8]: TOX21_p53_BLA_p3_viability: Viability Assessment in the Tox21 HCT-116 p53 Agonism Beta-lactamase Assay, Phase 3 (AID 2283593).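 Note: cells exposed to compound for 16 h before reading.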 In outline:
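Cellular ATP was quantified by CellTiter-Glo luminescence, read after 30 min at room temperature. Beforehand, HCT116 cells (4000/well) received compound 5 h post-seeding, 217-fold diluted from DMSO, then incubated 16 h at 37C.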

The nature of assay [9]: ACEA_AR_agonist_AUC_viability: ACEA Biosciences xCELLigence Real-Time Cell Analysis on Androgen Receptor Agonism for Viability (AID 2283775).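 For AC50: viability read 80 hours after compound addition.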 The procedure, abridged: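 Viability endpoint from xCELLigence impedance in 22Rv1 prostate cells at 80 h. Eight-point series, 100 uM maximum final.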
The subject of assay [10] is Thyroperoxidase (TPO), gene 54314. The experiment in a line: CCTE_Simmons_AUR_rTPO: CCTE's Amplex UltraRed Assay for Thyroperoxidase (TPO) Inhibition, Simmons Lab (AID 2283662).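 For AC50: potency for loss of signal meaning inhibition of peroxidase activity.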 In outline: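 Rat thyroid microsomes (5 ug protein) were incubated with test compound (8 concentrations, 5 nM–87.5 uM final, 0.5% DMSO), 25 uM Amplex UltraRed and 300 uM H2O2 in 200 mM phosphate buffer for 30 min at 37C in the dark; fluorescence read at 544/590 nm.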

In assay [11] the target is Luciferin 4-monooxygenase (Photinus pyralis) (UniProt P08659). Put plainly: CCTE_Simmons_QuantiLum_inhib_2: CCTE's Firefly Luciferase Inhibition Assay, Simmons Lab (AID 2283767).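 For AC50: potency for inhibitors that lower luciferase luminescence relative to DMSO.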 The procedure, abridged:
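Cell-free QuantiLum luciferase, 5 ng/well; compounds 5 nM–87.5 uM final, 8 conc, 0.5% DMSO; 30 min, 37C, dark. Detection reagent (150 uM D-luciferin, 147 uM dATP, CoA, DTT, pH 7.8 final) injected per well, kinetic luminescence. Triplicate biological replicates.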

Assay [12] can be described thus: CCTE_Simmons_CellTiterGLO_HEK293T: Viability Assessment in CCTE's Assays for Thyroperoxidase (TPO) Inhibition, Simmons Lab (AID 2283665).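 For AC50: cells exposed to compound for 24 h before readout; actives reduce ATP signal below DMSO vehicle meaning cytotoxicity.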 The procedure, abridged: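 Luminescent ATP readout (CellTiter-Glo, 20 min at room temperature) after 24 hr exposure of HEK293T cells to 5 nM–87.5 uM final compound; signal loss relative to DMSO vehicle indicated cytotoxicity; dichlone titrated as positive control.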
(In general: In ATP-based viability assays light output follows the ATP content of the culture.)

Chain of Cellular tumor antigen p53 (Homo sapiens) (P04637 whole entry, looked up): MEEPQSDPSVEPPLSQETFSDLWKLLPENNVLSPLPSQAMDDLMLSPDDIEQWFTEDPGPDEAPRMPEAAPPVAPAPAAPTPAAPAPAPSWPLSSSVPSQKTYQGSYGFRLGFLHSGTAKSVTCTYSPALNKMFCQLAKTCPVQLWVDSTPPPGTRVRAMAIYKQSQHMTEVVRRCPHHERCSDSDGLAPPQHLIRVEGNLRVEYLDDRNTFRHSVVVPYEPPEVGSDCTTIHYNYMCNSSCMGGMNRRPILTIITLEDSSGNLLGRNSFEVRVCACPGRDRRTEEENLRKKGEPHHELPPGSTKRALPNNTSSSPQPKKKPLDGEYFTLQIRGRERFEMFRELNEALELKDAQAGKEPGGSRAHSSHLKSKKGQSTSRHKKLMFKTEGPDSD
Chain of Luciferin 4-monooxygenase (Photinus pyralis) (P08659 whole entry, looked up): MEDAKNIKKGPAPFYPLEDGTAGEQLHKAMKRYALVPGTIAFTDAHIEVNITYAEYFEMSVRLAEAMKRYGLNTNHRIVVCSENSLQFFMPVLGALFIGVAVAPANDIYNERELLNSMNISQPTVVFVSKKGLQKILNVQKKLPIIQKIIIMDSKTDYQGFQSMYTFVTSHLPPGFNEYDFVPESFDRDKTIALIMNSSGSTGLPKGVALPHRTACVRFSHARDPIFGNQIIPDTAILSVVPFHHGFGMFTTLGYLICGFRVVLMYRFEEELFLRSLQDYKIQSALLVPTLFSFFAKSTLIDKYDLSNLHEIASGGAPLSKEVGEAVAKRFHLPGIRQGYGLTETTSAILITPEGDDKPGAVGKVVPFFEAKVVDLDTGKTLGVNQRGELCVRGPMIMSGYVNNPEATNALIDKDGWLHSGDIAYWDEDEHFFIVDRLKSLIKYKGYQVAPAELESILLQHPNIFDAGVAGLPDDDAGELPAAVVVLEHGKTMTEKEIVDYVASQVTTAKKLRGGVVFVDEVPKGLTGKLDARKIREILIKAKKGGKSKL

For the compound `C=COCCCC`, the compound was called inactive in assay [1].
For the compound `c1ccc(CNCc2ccccc2)cc1`, the result in assay [2] and in assay [3] was inactive.
For `CCCCNc1ccc(NCCCC)c2c1C(=O)c1ccccc1C2=O`, the outcome in [1] was inactive.
Usually AC50 stands for the concentration giving half of the maximal activity seen. In the case of `CCOC(=O)c1ccccc1C(=C1C=C(Br)C(=O)C(Br)=C1)c1cc(Br)c(O)c(Br)c1`, the AC50 was 10.4 µM (active) in assay [2], 15.2 µM (active) in assay [4], 8.23 µM (active) in assay [6] and 3.9 µM (active) in assay [7]. The call in [5] was inactive.
For `CCc1nccnc1C`, the call in assay [3] and in assay [5] was inactive.
On to `O=C(O)Cc1c(Cl)ccc(Cl)c1Cl`, for which the outcome in [2], in [3] and in assay [5] was inactive.
Consider `O=S(=O)(O)c1ccc2cc(O)c(S(=O)(=O)O)cc2c1`, for which the compound was classed as inactive in [8], in assay [4] and in assay [5].
In the case of `OC1CCCC1`, the result in assay [9] was inactive.
Turning to `CC(C)(C)c1ccc(-c2ccc(C(C)(C)C)cc2)cc1`, the outcome in assay [10], in assay [11] and in [9] was inactive.
On to `C=C1[C@H]2CC[C@@H]3[C@H]2C(C)(C)CCC[C@]13C`, for which the result in assay [2] was inactive.
Turning to `CC1=NN(c2cc(S(=O)(=O)O)ccc2Cl)C(=O)C1N=Nc1ccccc1` (stereo unspecified), the result in assay [2], in assay [4], in assay [6] and in [9] was inactive.
On to `C1=CCCC1`, for which the call in assay [1] was inactive.
Consider `O=S1(=O)OC(c2ccc(O)cc2)(c2ccc(O)cc2)c2ccccc21`, for which the AC50 is 24.9 µM (active) and 22.2 µM (active) in [10]; 72 µM (active) in assay [12]; 36.6 µM (active) and 21.5 µM (active) in [11]. Besides, the compound was called inactive in [12].
For `Cc1ccc(C(C)c2ccc(C)c(C)c2)cc1C`, the outcome in assay [2], in assay [4], in [6], in assay [1] and in assay [9] was inactive.
For `CCCCCCCC/C=C\CCCCCCCC(=O)OCCO`, in assay [9], the result was inactive.
Take `CC(C)(C)c1ccc(N)cc1`: the AC50 in assay [10] was 0.106 µM (active). For the same compound, the compound was classed as inactive in assay [12] and in assay [11].
As for `CCCCC/C=C\CCC=O`, the compound was classed as inactive in assay [8], in assay [2], in assay [3], in assay [4], in assay [6] and in assay [1]. Moreover, the AC50 in assay [9] was 16.6 µM (active).
Regarding `CCCCCCCC[N+](C)(CCCCCCCC)CCCCCCCC`, the concentration at half-maximal activity (AC50) is 23.7 µM (active) in [10], 7.14 µM (active) in [12], 86 µM (active) in assay [11] and 1.03 µM (active) in [9].
Take `CC/C=C\C/C=C\C/C=C\CCCCCCCC(=O)O`: in [10], the AC50 is 28.7 µM (active). Further, the call in assay [12], in assay [11] and in assay [9] was inactive.
`COc1ccc2nc(N)sc2c1`: the compound was classed as inactive in assay [1].
